Source: PubChem BioAssay (The Scripps Research Institute Molecular Screening Center)
Most compounds without a hit are left out; they make up all but 3.5% or so of the library.
GPR151 ag = activators of human GPR151; Q8TDV0; PathHunter beta-arrestin GPR151 cells, luminescence; activation, % at 11.2 µM; hit rate 1% among 650,000; in the data active = activation above about 4.9%;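 note: 0% = median of compound wells and 100% = cells with positive control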
TEAD-YAP inh = TEAD-YAP interaction inhibition; hit rate 1.4% among 640,000; inhibition, % at 9.12 µM; HEK-TIYL cells, TEAD-Gal4/YAP UAS-luciferase luminescence; AID 1259422; in the data active = inhibition above about 32%;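 note: 0% = median of test compound wells and 100% = reference inhibitor wells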
MITF inh = human MITF inhibition, primary screen. O75030. AlphaScreen MITF homodimerization, bead proximity signal. inhibition, % at 2.6 µM. hit rate 0.91% among 650,000. AID 1259374; in the data active = inhibition above about 50%;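 note: 0% = vehicle wells with protein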
Target sequence (O75030 whole entry, looked up): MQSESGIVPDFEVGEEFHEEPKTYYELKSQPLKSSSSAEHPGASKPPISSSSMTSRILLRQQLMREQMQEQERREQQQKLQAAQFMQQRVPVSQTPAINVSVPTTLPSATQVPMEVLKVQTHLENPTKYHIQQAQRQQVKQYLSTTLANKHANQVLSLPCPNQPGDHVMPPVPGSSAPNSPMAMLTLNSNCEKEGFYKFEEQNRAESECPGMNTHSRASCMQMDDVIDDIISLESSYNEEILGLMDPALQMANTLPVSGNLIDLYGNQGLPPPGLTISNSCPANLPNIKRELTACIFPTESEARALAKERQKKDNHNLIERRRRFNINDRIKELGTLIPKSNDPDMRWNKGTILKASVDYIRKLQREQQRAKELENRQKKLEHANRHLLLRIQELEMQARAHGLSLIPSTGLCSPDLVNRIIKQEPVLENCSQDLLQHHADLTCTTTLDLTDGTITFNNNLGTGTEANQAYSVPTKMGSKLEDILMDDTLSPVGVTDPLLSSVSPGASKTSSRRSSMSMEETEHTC
FBW7 act = human FBW7 E3 ligase activation, primary screen. AlphaScreen FBW7–phospho-cyclin E peptide binding, activator screen. hit rate 0.13% among 650,000. AID 1259310. Q969H0. normalized activity (activation), % at 26.1 µM; in the data active = normalized activity above about 1.9%;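 note: purified mutant Fbw7 with reduced substrate affinity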
Starred values were filed as active, the others as inactive.

`Cc1ccc(-c2[nH]ncc2CN2CCC(OCc3cccnc3)CC2)cc1C` gave GPR151 ag -1.1, TEAD-YAP inh -5.8, MITF inh -4.9 and FBW7 act -0.2.
`COc1ccc(CCn2c(SCC(=O)Nc3ccc(C)c(Cl)c3)nc3ccccc3c2=O)cc1OC` gave GPR151 ag -1.1, TEAD-YAP inh 11.5, MITF inh 3.0 and FBW7 act 0.8.
`COc1cc(CN2CCN(c3ccccc3C)CC2)cc(OC)c1OC` gave GPR151 ag 0.1, TEAD-YAP inh -4.2, MITF inh 30.9 and FBW7 act 0.0.
Screening Cc1ccc(NC(=O)/C(=C/c2cccc([N+](=O)[O-])c2)NC(=O)c2cccc(Cl)c2)c(Br)c1 returned GPR151 ag 0.8, TEAD-YAP inh 1.2, MITF inh -1.2 and FBW7 act -0.1.
For COc1cc(/C=C/CN2CCN(Cc3ccccc3)C(CCO)C2)ccc1O (stereo not given) the results were GPR151 ag -0.5, TEAD-YAP inh 2.7, MITF inh 3.9 and FBW7 act -0.1.
For CCOc1cc(Br)cc(/C=N/NC(=O)c2cccnc2)c1O the results were GPR151 ag 0.3, TEAD-YAP inh 77.6*, MITF inh 52.8* and FBW7 act -1.2.
`CCOc1ccc(NC(=O)C(=O)Nc2ccc3nc4n(c(=O)c3c2)CCCCC4)cc1` gave GPR151 ag -0.4, TEAD-YAP inh -1.4, MITF inh -3.2 and FBW7 act -0.2.
Screening CC(C)CCNC(=O)CC1Nc2c3ccccc3nc(=S)n2C1=O (stereo not given) returned GPR151 ag -0.6, TEAD-YAP inh 1.9, MITF inh -3.3 and FBW7 act 0.0.
For O=C(Nc1ccc(-c2nnc(-c3ccco3)o2)cc1)c1cccc(Br)c1 the results were GPR151 ag 0.9, TEAD-YAP inh 3.3, MITF inh 3.3 and FBW7 act -0.2.
CC1(C)Cc2c(sc(NC(=O)c3ccccc3)c2C(=O)O)CO1 was read as GPR151 ag -4.5, TEAD-YAP inh 46.5*, MITF inh 4.2 and FBW7 act -0.1.
For C/C(=N\NC(=O)c1cnccn1)c1cccs1 the results were GPR151 ag -2.3, TEAD-YAP inh -14.1, MITF inh -365.9 and FBW7 act 0.0.
CCOC(=O)c1oc2ccccc2c1NC(=O)C1CCN(S(=O)(=O)c2ccc(C)cc2)CC1 was read as GPR151 ag -1.8, TEAD-YAP inh 35.4*, MITF inh 16.4 and FBW7 act 0.7.
`Oc1ccc2oc(-c3ccccc3)nc2c1` gave GPR151 ag -2.6, TEAD-YAP inh 48.6*, MITF inh 6.6 and FBW7 act -0.1.
Screening O=C(O)CCCN1C(=O)/C(=C\c2ccc(OC(F)F)cc2)SC1=S returned GPR151 ag 2.4, TEAD-YAP inh 58.8*, MITF inh 7.5 and FBW7 act 0.1.
`CN1C(=O)C(=Cc2ccco2)C(=O)N(C)C1=S` gave GPR151 ag -0.5, TEAD-YAP inh 6.2, MITF inh 70.7* and FBW7 act -1.3.
For CCOc1c(Br)cc(/C=C2\C(=O)ON=C2C)cc1OC the results were GPR151 ag 1.5, TEAD-YAP inh -8.0, MITF inh 77.9* and FBW7 act -0.1.
Cc1ccc2ccc(C(Nc3ccccn3)c3ccc(N(C)C)cc3)c(O)c2n1 (stereo not given) was read as GPR151 ag -0.3, TEAD-YAP inh 6.0, MITF inh 13.6 and FBW7 act -0.1.
Screening Cn1c(Nc2nc(NC3CC3)c3ncn(-c4ccsc4)c3n2)nc2ccccc21 returned GPR151 ag -1.0, TEAD-YAP inh 58.6*, MITF inh 9.3 and FBW7 act 0.1.
O=CNC(c1ccc(Cl)cc1)c1ccc(Cl)cc1 was read as GPR151 ag 0.0, TEAD-YAP inh 11.6, MITF inh 8.3 and FBW7 act 0.3.
`Cn1nc(C(C)(C)C)cc1C(=O)NCc1ccc2c(c1)CCO2` gave GPR151 ag -0.2, TEAD-YAP inh 42.4*, MITF inh -3.2 and FBW7 act 0.8.
Cc1ccc2ccc(C(Nc3ccccn3)c3ccc(F)cc3)c(O)c2n1 (stereo not given) was read as GPR151 ag -1.1, TEAD-YAP inh 19.6, MITF inh 14.9 and FBW7 act -0.1.
COc1ccc(Cl)cc1NC(=O)c1ccc(F)cc1 was read as GPR151 ag -0.4, TEAD-YAP inh 4.7, MITF inh 15.8 and FBW7 act 2.3*.
C/C(=N/NC(=O)c1ccccn1)c1cccs1 was read as GPR151 ag -5.3, TEAD-YAP inh 66.1*, MITF inh -9.7 and FBW7 act 0.1.
`COc1ccc(-n2c(C)cc(C=C(C#N)C#N)c2C)cc1` gave GPR151 ag -0.3, TEAD-YAP inh 7.6, MITF inh 1.9 and FBW7 act 0.0.
Screening COc1cccc2cc(-c3nc4ccccc4s3)c(=O)oc12 returned GPR151 ag -1.6, TEAD-YAP inh 72.3*, MITF inh 5.5 and FBW7 act 0.0.
Screening CCOc1cc(CNCCO)ccc1OCc1ccccc1 returned GPR151 ag -1.1, TEAD-YAP inh -13.5, MITF inh -15.5 and FBW7 act -0.1.
Screening O=C1/C(=C\c2ccco2)N2CCC1CC2 returned GPR151 ag 1.3, TEAD-YAP inh -0.7, MITF inh 20.1 and FBW7 act 0.0.
Screening Cc1cc(NC(=O)CSc2nnc(-c3ccco3)c(-c3ccco3)n2)no1 returned GPR151 ag -0.1, TEAD-YAP inh 32.4*, MITF inh 24.8 and FBW7 act 0.0.
`O=C(O)c1ccc2c(c1)C1C=CCC1C(c1cccc([N+](=O)[O-])c1)N2` (stereo not given) gave GPR151 ag 1.1, TEAD-YAP inh 14.4, MITF inh 82.5* and FBW7 act -0.5.
For CCCc1ccc(/C=C/c2ccccc2)nc1 the results were GPR151 ag -3.8, TEAD-YAP inh 33.6*, MITF inh 15.7 and FBW7 act 0.2.
Screening COCCNC(=O)c1ccccc1NC(=O)C(C)N(c1ccc(C)cc1)S(C)(=O)=O (stereo not given) returned GPR151 ag 2.2, TEAD-YAP inh 2.3, MITF inh -8.0 and FBW7 act 0.2.
Screening CC(C)NC(=O)c1cc(=O)[nH]c2ccc(S(=O)(=O)N3CCCCCC3)cc12 returned GPR151 ag -1.0, TEAD-YAP inh 4.3, MITF inh 10.4 and FBW7 act 0.5.
`COc1ccc(-c2cc3nc(C)cc(N)n3n2)cc1` gave GPR151 ag -8.9, TEAD-YAP inh 74.0*, MITF inh 4.9 and FBW7 act -0.1.
COc1cccc(COC2CC(C)SC3C=CC(Cl)=CC23)c1 (stereo not given) was read as GPR151 ag 2.6, TEAD-YAP inh 2.1, MITF inh 7.5 and FBW7 act 0.3.
NC1=C/C(=N\S(=O)(=O)c2ccccc2)c2ccccc2C1=O was read as GPR151 ag 0.3, TEAD-YAP inh 95.8*, MITF inh 10.2 and FBW7 act -0.4.
COc1ccc(OCc2nnc3n2CCC3)cc1 was read as GPR151 ag 0.0, TEAD-YAP inh -2.6, MITF inh 4.0 and FBW7 act -0.1.
